# According to PubChem BioAssay:
# Calls of active or inactive are those of the source. Unless noted, the rule behind the calls is not given here.
# Tests used:
# [1] = test system: Wnt5a (protein binding on small-molecule microarray); assay: small molecules binding Wnt5a protein – biophysical, small-molecule microarray, 635/667 nm fluorescence, primary screen (AID 1142); conditions: 635 nm fluorescence, higher = more signal;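 note: fluorescence read at 667 nm with signal to noise per printed feature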
# [2] = ATP-based viability of Huh7 replicon cells – cell-based, CellTiter-Glo luminescence, basal, 48 h, cytotoxicity control for HCV replication inhibitor project, primary screen (AID 1143); conditions: higher = more signal, called active from +8 up or from −8 down;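 note: Huh7 hepatoma cells carrying a hepatitis C replication reporter with no stimulus; test concentration not given here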
# [3] = Pseudomonas biofilm growth suppression – PAO1 strain, BacTiter-Glo luminescence, LB-PBS, primary screen (AID 1144); conditions: P. aeruginosa PAO1 biofilm, 12 h, higher = more signal
# [4] = basal CRE-LacZ reporter activity in PC12 – cell-based, unstimulated, primary screen (AID 1145); conditions: no forskolin, luminescence, 4.5 h, higher = more signal, called active from +8 up or from −8 down
# [5] = forskolin-driven CRE-LacZ activity in PC12 – cell-based, CRE-LacZ reporter, forskolin-stimulated, primary screen (AID 1146); conditions: luminescence, 4.5 h, higher = more signal, called active from +8 up or from −8 down;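 note: PC12 cells with 6xCRE LacZ reporter stimulated by forskolin 10 µM; beta-galactosidase reporter signal reflecting CREB driven transcription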
# [6] = target: Streptavidin (Streptomyces avidinii) (UniProt P22629); assay: compounds binding control protein streptavidin – biophysical, small-molecule microarray, 635/667 nm fluorescence, artefact control for SMM compound annotation, primary screen (AID 1147); conditions: higher = more signal;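 note: signal reflects streptavidin binding to arrayed compounds as a control protein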
# [7] = probe aInhba binding on compound microarray – biochemical, small-molecule microarray, 635/667 nm fluorescence, primary screen (AID 1148); conditions: higher = more signal;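 note: score merges 667nm spot fluorescence with signal-to-noise for antibody binding to printed compounds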
# Torsin-1A (Homo sapiens) [8] = target: Torsin-1A (Homo sapiens) (UniProt O14656); assay: TOR1A wild-type binding on microarray – cell lysate, small-molecule microarray, lysate, 635/667 nm, primary screen (AID 1149); conditions: COS7 hTOR1A-WT lysate, 635 nm fluorescence, higher = more signal
# Torsin-1A (Homo sapiens) [9] = target: Torsin-1A (Homo sapiens) (UniProt O14656); assay: torsin A mutant lysate binding on microarrays – cell lysate, small-molecule microarray, COS7 lysate, 635/667 nm fluorescence, primary screen (AID 1150); conditions: COS7 hTOR1A mutant lysate, 635 nm fluorescence, higher = more signal;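 note: score pools 667 nm emission and signal to noise measuring lysate protein binding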
# [10] = test system: Sonic hedgehog protein (Shh); assay: Sonic hedgehog microarray binding compounds – biochemical, small-molecule microarray, 635/667 nm fluorescence, primary screen (AID 1151); conditions: 635 nm fluorescence, higher = more signal;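 note: Shh protein binding to compounds spotted on small-molecule microarray slides; score combines spot fluorescence intensity with signal-to-noise across triplicate slides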
# [11] = optical density shifts of acrAB sulA E. coli – strain DRC41, OD650, 48 h, E. coli filamentation inducer project, primary screen (AID 1152); conditions: higher = more signal, called active from +8 up or from −8 down;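 note: E. coli MC1000 strain DRC41 lacking acrAB efflux pump and sulA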
# [12] = probe aLefty1 binding on compound microarray – biochemical, small-molecule microarray, 635/667 nm fluorescence, primary screen (AID 1153); conditions: higher = more signal;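 note: score merges spot fluorescence with signal-to-noise ratio from the scanned slide images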
# [13] = plasmodial surface anion channel blockers, osmotic lysis – cell-based, P. falciparum Indochina, OD700, 1 h, primary screen (AID 1154); conditions: P. falciparum Indochina infected RBC osmotic lysis, higher = more signal, called active from +8 up or from −8 down
# [14] = plasmodial surface anion channel blockers, osmotic lysis – cell-based, P. falciparum Indochina, OD700, 2 h, primary screen (AID 1155);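 note: lysis reports solute entry through the parasite surface anion channel PSAC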; conditions: P. falciparum Indochina infected erythrocytes, higher = more signal, called active from +8 up or from −8 down
# [15] = changes in parasitized red cell lysis, either direction – P. falciparum Indochina, OD700, 3 h, PSAC antagonist project, primary screen (AID 1156); conditions: P. falciparum-infected erythrocytes, osmotic lysis, higher = more signal, called active from +8 up or from −8 down
# [16] = plasmodial surface anion channel blockers, osmotic lysis – cell-based, P. falciparum Indochina, OD700, 18 h, primary screen (AID 1157); conditions: P. falciparum Indochina infected erythrocytes, osmotic lysis OD700, 18 h; higher = more signal, called active from +8 up or from −8 down
# [17] = S6 kinase pathway phospho-S6 level changes – cell-based, A549, cytoblot, luminescence, serum-stimulated, primary screen (AID 1158); conditions: 5 h, higher = more signal;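 note: serum-stimulated A549 lung adenocarcinoma cells; signal is phosphorylated S6 detected by cytoblot immunostaining with HRP secondary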
# [18] = target: NADPH oxidase 2 (Homo sapiens) (UniProt P04839); assay: compounds shifting NOX2 Amplex Red fluorescence – cell-based, HEK293-NOX2, PMA-stimulated, NOX inhibitor project, primary screen (AID 1159); conditions: 45 min, higher = more signal, called active from +8 up or from −8 down; note: test concentration not given here
# [19] = target: NADPH oxidase 4 (Homo sapiens) (UniProt Q9NPH5); assay: compounds shifting NOX4 Amplex Red fluorescence – cell-based, HEK293-NOX4, tetracycline-induced, NOX inhibitor project, primary screen (AID 1160); conditions: HEK293-NOX4, Amplex Red H2O2 fluorescence, 45 min; higher = more signal, called active from +8 up or from −8 down
# [20] = target: NADPH oxidase 5 (Homo sapiens) (UniProt Q96PH1); assay: compounds shifting NOX5 Amplex Red fluorescence – cell-based, HEK293-NOX5, NOX inhibitor project, primary screen (AID 1161); conditions: HEK293-NOX5, ionomycin, 45 min, higher = more signal
# NADPH oxidase 5 (Homo sapiens), sequence (Q96PH1 whole entry, looked up): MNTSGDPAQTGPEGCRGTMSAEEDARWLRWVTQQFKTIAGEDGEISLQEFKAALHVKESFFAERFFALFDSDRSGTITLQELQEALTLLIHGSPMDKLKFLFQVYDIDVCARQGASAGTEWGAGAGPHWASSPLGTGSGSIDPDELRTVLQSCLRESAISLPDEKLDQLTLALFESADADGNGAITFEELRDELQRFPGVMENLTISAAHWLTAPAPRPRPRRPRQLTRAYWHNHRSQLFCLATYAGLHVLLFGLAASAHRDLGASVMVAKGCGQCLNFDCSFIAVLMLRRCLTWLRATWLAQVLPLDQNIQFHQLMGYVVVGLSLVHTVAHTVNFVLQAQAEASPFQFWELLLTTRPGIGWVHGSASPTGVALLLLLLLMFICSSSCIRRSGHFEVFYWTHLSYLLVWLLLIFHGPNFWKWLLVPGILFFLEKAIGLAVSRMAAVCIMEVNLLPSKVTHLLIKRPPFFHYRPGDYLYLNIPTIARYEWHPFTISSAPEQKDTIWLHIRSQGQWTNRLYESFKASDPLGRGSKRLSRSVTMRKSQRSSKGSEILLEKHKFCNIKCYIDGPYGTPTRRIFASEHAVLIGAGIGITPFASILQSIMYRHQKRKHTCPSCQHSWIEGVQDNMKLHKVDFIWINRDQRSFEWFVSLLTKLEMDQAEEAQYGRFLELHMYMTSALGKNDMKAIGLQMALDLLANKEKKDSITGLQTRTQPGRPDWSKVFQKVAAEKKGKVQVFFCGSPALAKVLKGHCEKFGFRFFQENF
# Streptavidin (Streptomyces avidinii), sequence (P22629 whole entry, looked up): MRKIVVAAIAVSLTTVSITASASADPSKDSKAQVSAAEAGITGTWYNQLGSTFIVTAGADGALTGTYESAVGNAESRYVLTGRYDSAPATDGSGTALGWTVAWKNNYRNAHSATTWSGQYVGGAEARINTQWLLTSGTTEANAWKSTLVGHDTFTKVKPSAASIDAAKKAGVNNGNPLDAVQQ
# NADPH oxidase 2 (Homo sapiens), sequence (P04839 whole entry, looked up): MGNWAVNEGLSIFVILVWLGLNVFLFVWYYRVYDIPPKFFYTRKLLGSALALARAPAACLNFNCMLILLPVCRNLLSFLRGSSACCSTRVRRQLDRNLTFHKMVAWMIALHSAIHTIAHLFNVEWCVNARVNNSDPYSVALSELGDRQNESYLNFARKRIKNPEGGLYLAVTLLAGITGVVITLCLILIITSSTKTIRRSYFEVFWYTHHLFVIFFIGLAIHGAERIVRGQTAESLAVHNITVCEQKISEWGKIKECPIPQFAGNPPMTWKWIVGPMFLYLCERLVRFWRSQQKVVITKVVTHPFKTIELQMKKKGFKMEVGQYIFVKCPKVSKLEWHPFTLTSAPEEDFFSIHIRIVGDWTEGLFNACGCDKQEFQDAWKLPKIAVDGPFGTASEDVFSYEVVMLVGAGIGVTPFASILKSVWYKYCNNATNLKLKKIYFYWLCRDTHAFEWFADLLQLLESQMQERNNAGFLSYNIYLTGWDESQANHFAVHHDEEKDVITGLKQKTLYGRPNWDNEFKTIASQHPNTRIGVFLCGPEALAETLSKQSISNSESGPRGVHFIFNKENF
# NADPH oxidase 4 (Homo sapiens), sequence (Q9NPH5 whole entry, looked up): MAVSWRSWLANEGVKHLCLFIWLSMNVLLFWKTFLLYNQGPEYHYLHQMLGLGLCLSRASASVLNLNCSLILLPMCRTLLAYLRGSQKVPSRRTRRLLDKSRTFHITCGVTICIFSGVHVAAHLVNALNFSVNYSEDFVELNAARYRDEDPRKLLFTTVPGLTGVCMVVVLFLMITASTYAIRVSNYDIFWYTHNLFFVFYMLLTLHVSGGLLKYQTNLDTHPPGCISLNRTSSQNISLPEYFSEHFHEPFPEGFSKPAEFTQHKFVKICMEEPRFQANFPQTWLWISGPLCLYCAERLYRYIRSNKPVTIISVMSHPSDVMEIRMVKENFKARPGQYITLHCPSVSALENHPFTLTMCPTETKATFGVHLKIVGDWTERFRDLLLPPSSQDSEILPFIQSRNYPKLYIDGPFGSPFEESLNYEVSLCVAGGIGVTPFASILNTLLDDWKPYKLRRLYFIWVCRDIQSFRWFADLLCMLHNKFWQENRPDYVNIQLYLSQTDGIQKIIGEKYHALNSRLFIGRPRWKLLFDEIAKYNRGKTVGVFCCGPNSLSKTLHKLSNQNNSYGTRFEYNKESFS
# Torsin-1A (Homo sapiens), sequence (O14656 whole entry, looked up): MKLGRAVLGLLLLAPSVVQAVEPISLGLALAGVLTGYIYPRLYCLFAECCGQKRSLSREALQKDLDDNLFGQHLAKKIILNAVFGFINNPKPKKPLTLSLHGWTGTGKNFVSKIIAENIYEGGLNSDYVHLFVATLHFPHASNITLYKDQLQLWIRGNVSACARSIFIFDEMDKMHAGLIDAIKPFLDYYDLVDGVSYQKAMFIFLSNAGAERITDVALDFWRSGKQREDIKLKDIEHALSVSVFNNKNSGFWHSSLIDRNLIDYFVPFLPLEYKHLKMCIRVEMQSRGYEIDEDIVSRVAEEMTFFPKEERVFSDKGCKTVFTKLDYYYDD
SMILES,composite z-score [1],z-score [2],z-score [3],z-score [4],z-score [5],composite z-score [6],composite z-score [7],composite z-score (Torsin-1A (Homo sapiens) [8]),composite z-score (Torsin-1A (Homo sapiens) [9]),composite z-score [10],z-score [11],composite z-score [12],z-score [13],z-score [14],z-score [15],z-score [16],z-score [17],z-score [18],z-score [19],z-score [20]
COc1ccccc1CN1C(=O)c2ccccc2[C@](Cc2ccccc2I)(C(=O)NC(C)C)[C@@H]1c1ccc(CO)cc1,0.449,-3.63 (inactive),0.0633 (inactive),-0.0243 (inactive),1.08 (inactive),1.13,0.0422,0.667,1.08,1.78,0.646 (inactive),0.0494,4.1 (inactive),0.644 (inactive),0.632 (inactive),0.621 (inactive),0.0569,-2.12 (inactive),0.143 (inactive),-2.1
C=CCC(OC(C)=O)[C@@H]1[C@@H](N(Cc2cc3ccccc3o2)C(=O)Cc2ccc(F)cc2)c2cc(OCCCO)ccc2N1C(=O)c1ccc2ccccc2n1 (stereo not given in full),0.705,0.252 (inactive),-0.398 (inactive),3.16 (inactive),0.0063 (inactive),0.0443,-0.142,-0.398,-0.226,0.0974,-0.548 (inactive),-0.0984,1.05 (inactive),0.213 (inactive),-0.627 (inactive),-0.0096 (inactive),-0.53,0.259 (inactive),0.642 (inactive),1.28
CN(C)CCCN1C(=O)[C@@]2(c3ccc([N+](=O)[O-])cc3)CC(=O)N(CC34CC5CC(CC(C5)C3)C4)[C@@H]2c2ccc(CO)cc21,-0.199,0.278 (inactive),0.878 (inactive),-0.0259 (inactive),-0.598 (inactive),-0.472,-0.0963,-0.524,-0.17,0.0109,0.388 (inactive),-0.0662,2.1 (inactive),-0.451 (inactive),1.27 (inactive),-0.405 (inactive),0.299,-2.29 (inactive),-0.0839 (inactive),1.56
CC(C)C(=C=CC[C@H](O)c1ccc(OCCO)cc1)C[C@H](O)c1cc(Cl)cc(Cl)c1O,0.0991,-3.24 (inactive),0.0919 (inactive),7.76 (inactive),-0.457 (inactive),0.122,0.153,0.895,0.656,1.71,0.049 (inactive),0.121,19.4 (active),3.7 (inactive),1.44 (inactive),1.24 (inactive),-0.173,0.532 (inactive),-0.473 (inactive),-1.36
C=CCOC(=O)[C@@H]1[C@H]2C(=O)O[C@H](c3ccccc3)[C@H](c3ccccc3)N2[C@H](c2ccc(OCCOC(=O)[C@H]3C[C@H]4C(=O)N[C@@H](CCCC[N+](C)(C)C)C(=O)N4[C@H]3c3ccc(O)cc3)cc2)[C@@]12C(=O)Nc1ccc(I)cc12,0.568,-0.449 (inactive),-0.0678 (inactive),0.277 (inactive),-0.391 (inactive),0.0658,0.0982,0.636,0.644,2.15,-0.451 (inactive),0.113,2.42 (inactive),1.57 (inactive),0.511 (inactive),0.792 (inactive),-0.281,1.4 (inactive),1.06 (inactive),1.24
O=C(O)[C@H]1C[C@H]2C(=O)N3CCC[C@H]3C(=O)N2[C@H]1c1cccc(OCCO)c1,0.188,-0.716 (inactive),0.0521 (inactive),0.818 (inactive),0.0548 (inactive),-0.0748,-0.154,0.847,1.57,0.643,0.71 (inactive),-0.017,6.65 (inactive),1.08 (inactive),-1.69 (inactive),0.619 (inactive),0.557,-0.117 (inactive),-0.0548 (inactive),1.24
COc1cc2c(cc1OC)CN(C(=O)[C@H]1[C@@H]3C(=O)O[C@@H](c4ccccc4)[C@@H](c4ccccc4)N3[C@@H](c3ccc(OCCO)cc3)[C@]13C(=O)Nc1ccc(C#CC4(O)CCCCCC4)cc13)CC2,0.928,-0.425 (inactive),-1.33 (inactive),-0.438 (inactive),0.195 (inactive),1.54,1.23,0.765,1.85,1.96,1.9 (inactive),1.51,3.15 (inactive),2.15 (inactive),1.08 (inactive),1.35 (inactive),0.108,1.32 (inactive),0.882 (inactive),1.28
[N-]=[N+]=Nc1ccccc1C[C@]1(C(=O)NCc2ccccc2)N=C(c2ccc(OCCCO)cc2)O[C@H]1c1ccccc1,0.307,-3.03 (inactive),-0.523 (inactive),-0.585 (inactive),1.15 (inactive),1.44,0.192,0.403,0.687,-0.312,0.383 (inactive),0.394,17.6 (active),3.08 (inactive),1.14 (inactive),0.786 (inactive),-0.16,-0.172 (inactive),1.45 (inactive),1.03
CO[C@H]1O[C@H](CO)[C@@H](OC(=O)Nc2ccc(C(F)(F)F)cc2)[C@H](OC(=O)Nc2ccc3c(c2)OCO3)[C@H]1OC(=O)Nc1ccc2c(c1)OCO2,0.259,-4.23 (inactive),0.558 (inactive),1.54 (inactive),1.38 (inactive),0.656,0.234,0.201,0.746,0.99,-0.463 (inactive),0.662,7.33 (inactive),0.993 (inactive),0.61 (inactive),0.619 (inactive),-0.388,-4.33 (inactive),-0.99 (inactive),-1.82
